TRPV1 agonist: activates the human vanilloid receptor TRPV1; Q8NER1; TRPV1-expressing cells, Fluo-8 calcium influx, agonist mode; activation, % at 8.33 µM; 0.19% of 320,000 active; AID 540275; in the data active = activation above about 80%; inconclusive = between about 30% and that limit; note: 0% is about no effect
Target sequence (Q8NER1 whole entry, looked up): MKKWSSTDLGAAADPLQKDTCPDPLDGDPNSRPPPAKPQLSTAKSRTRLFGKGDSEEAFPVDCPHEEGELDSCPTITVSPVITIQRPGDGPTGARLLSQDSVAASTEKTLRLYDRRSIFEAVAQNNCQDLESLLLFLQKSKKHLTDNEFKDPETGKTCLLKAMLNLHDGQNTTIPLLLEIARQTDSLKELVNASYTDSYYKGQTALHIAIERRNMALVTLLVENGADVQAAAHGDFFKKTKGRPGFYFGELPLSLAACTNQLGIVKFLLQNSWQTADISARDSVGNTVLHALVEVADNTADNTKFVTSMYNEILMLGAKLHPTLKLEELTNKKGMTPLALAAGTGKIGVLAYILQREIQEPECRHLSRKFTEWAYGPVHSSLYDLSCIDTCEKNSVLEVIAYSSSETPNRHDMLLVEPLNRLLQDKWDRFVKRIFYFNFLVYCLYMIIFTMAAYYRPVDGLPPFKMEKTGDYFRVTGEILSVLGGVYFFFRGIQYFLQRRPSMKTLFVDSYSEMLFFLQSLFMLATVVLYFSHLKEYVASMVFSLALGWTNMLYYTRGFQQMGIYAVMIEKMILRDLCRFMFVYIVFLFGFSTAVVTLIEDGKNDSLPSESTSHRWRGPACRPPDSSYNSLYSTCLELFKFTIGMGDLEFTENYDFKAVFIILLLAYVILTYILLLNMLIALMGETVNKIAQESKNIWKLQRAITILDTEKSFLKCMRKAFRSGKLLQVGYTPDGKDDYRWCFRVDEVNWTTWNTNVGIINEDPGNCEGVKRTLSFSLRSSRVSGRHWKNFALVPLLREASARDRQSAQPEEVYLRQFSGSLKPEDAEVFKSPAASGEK
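TRPV1-expressing cells were cultured overnight at 35.5C and loaded with Fluo-8 calcium dye for 40 to 90 min at room temperature. After a 10 s baseline, compound was added and calcium influx was read kinetically for 3 min (ex 480/em 520 nm).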
USP1 inh: USP1/UAF1 (human) deubiquitinase inhibition; recombinant USP1/UAF1, Ub-Rhodamine cleavage fluorescence; Potency, µM (top dose mostly 57.1 µM), for inactives: at the highest dose activity change, negative = inhibition, most hits filed as inhibitors; 0.23% of 390,000 active; active = well fitted inhibition curve with a large enough effect; inconclusive = small, poorly fitted or top-dose-only effect; inactive = no such curve, though single readings can be large or run the other way; note: potency is the fitted concentration of half-maximal effect; % is set by controls: 0 for no effect and ±100 for the full control effect; nearly all actives have a fitted effect of over 60% in size
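In this screen, compounds sit with the deubiquitinase complex (1nM) for 15 min at room temperature before Ub-Rho is added at 150nM final. Fluorescence rise is then followed for 6 reads every 60 seconds.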
TRPML1 agonist: activates the human TRPML1 channel; Q9GZU1; TRPML1-expressing cells, Ca2+ dye fluorescence, FDSS; activation, % (concentration not given with the values); 0.12% of 410,000 active; in the data active = activation above about 50%; inconclusive = mostly about 30% to 49%; note: 0% is about no effect
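Kinetic FDSS Ca2+ read in Tet-induced TRPML1-DL cells (ABD Ca8 dye plus quencher, 45-90 min RT loading): baseline, then compound, then 110 s agonist window; EC80 agonist 54-4 at 4uM final added afterwards for a 110 s antagonist window.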
TRPML1 inh: human mucolipin-1 channel inhibition | Q9GZU1 | activity change, negative = inhibition, % (concentration not given with the values) | 0.02% of 390,000 active | TRPML1-inducible cells, Ca2+ dye fluorescence, FDSS; stronger effect = lower value; inhibition of EC80 agonist-evoked calcium signal | AID 624415; in the data active = activity change below about -50%; inconclusive = between about -30% and that limit;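 note: stimulus is agonist 54-4 at its EC80 concentration; % is set by controls: 0 for no effect and ±100 for the full control effect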
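Calcium fluorescence in TRPML1-DL cells induced overnight with Tet: a 110 s read after compound pin addition, then a 110 s antagonist read after challenge with 54-4 at 4 uM final (EC80).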
TRPV1 potentiator: potentiators of human vanilloid receptor 1 (TRPV1) | Q8NER1 | TRPV1-expressing cells, Fluo-8 calcium influx, capsaicin EC20 potentiation | potentiation, % at 8.33 µM | 0.02% of 320,000 active; in the data active = potentiation above about 80%; inconclusive = between about 30% and that limit; note: 0% is about no effect
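Fluo-8 calcium influx in TRPV1-expressing cells, kinetic read (ex 480/em 520 nm). Compound added and read 3 min for agonist activity, followed by capsaicin at EC20 final and 2 min further read for enhancement.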
* = called active by the depositor. In the library only some 0.4% were active in any assay of this set; here they are far more common.

O=C1C(NS(=O)(=O)c2ccc(Br)cc2)=C(N2CCCCC2)C(=O)c2ccccc21 was read as TRPV1 agonist 10, USP1 inh inconclusive, TRPML1 agonist 76*, TRPML1 inh -19 and TRPV1 potentiator -3.
CCn1nc(C)cc1C(=O)N1CCCC(Nc2ccc(C(C)C)cc2)C1 (stereo not given) was read as TRPV1 agonist 81*, USP1 inh -13%, TRPML1 agonist 1, TRPML1 inh 10 and TRPV1 potentiator -8.
For CC(C)(C)c1ccc2c(c1)OC(C(=O)N/N=C\c1ccc[nH]1)CO2 (stereo not given) the results were TRPV1 agonist inconclusive, USP1 inh -17%, TRPML1 agonist 1, TRPML1 inh 2 and TRPV1 potentiator 9.
Screening CCNC(=S)N1CCN(c2nc(CC)nc3sc4c(c23)CCCC4)CC1 returned TRPV1 agonist 83*, USP1 inh -16%, TRPML1 agonist 1, TRPML1 inh 23 and TRPV1 potentiator 5.
`COc1ccc(/C=N/NC(=O)C(=O)N2CCCC2)cc1OC` gave TRPV1 agonist 0, USP1 inh -15%, TRPML1 agonist 2, TRPML1 inh 28 and TRPV1 potentiator -13.
For O=S(=O)(Nc1cc(Sc2ncn[nH]2)c(O)c2ccccc12)c1ccccc1 the results were TRPV1 agonist 2, USP1 inh 2.2µM*, TRPML1 agonist 0, TRPML1 inh -12 and TRPV1 potentiator 11.
Screening Nc1cc(N)c(OCC(F)(F)F)cc1OCC(F)(F)F returned TRPV1 agonist 6, USP1 inh 25µM*, TRPML1 agonist 1, TRPML1 inh 7 and TRPV1 potentiator -8.
CCC(=O)N(C1=C(NC)C(=O)c2ccccc2C1=O)C(C)C was read as TRPV1 agonist 1, USP1 inh inconclusive, TRPML1 agonist 0, TRPML1 inh 10 and TRPV1 potentiator 3.
Screening COc1ccc(C(=O)c2sc3nc(C)cc(-c4cccs4)c3c2N)cc1 returned TRPV1 agonist 1, USP1 inh inconclusive, TRPML1 agonist inconclusive, TRPML1 inh 1 and TRPV1 potentiator 5.
COc1ccc(N(CC(=O)Nc2ccc(C)c(C)c2)S(=O)(=O)c2c(C)n[nH]c2C)cc1 was read as TRPV1 agonist 0, USP1 inh -5%, TRPML1 agonist 1, TRPML1 inh 6 and TRPV1 potentiator -8.
For O=C(CNS(=O)(=O)c1ccc(Br)cc1Cl)OCC(=O)c1ccc[nH]1 the results were TRPV1 agonist -1, USP1 inh -20%, TRPML1 agonist 0, TRPML1 inh -1 and TRPV1 potentiator 12.
Screening Cc1nnsc1C(=O)NC1CCCc2c1cnn2-c1ccc(C(C)(C)C)cc1 (stereo not given) returned TRPV1 agonist 85*, USP1 inh -25%, TRPML1 agonist 0, TRPML1 inh -17 and TRPV1 potentiator 3.
`Cc1ccc(C(=O)Cc2ccccc2)cc1` gave USP1 inh -9%, TRPML1 agonist 2 and TRPML1 inh -15.
Screening Cc1nc(Nc2ccc3c(c2)OCO3)c2oc3ccccc3c2n1 returned TRPV1 agonist -2, USP1 inh -12%, TRPML1 agonist 2, TRPML1 inh 24 and TRPV1 potentiator 0.
For Cn1cccc1C(=O)NNC(=O)COc1ccccc1Cl the results were TRPV1 agonist 0, USP1 inh -18%, TRPML1 agonist 0, TRPML1 inh 0 and TRPV1 potentiator 4.
For CCc1cccc(CC)c1-n1c(SCC(=O)N2CCc3ccccc32)nc(O)cc1=O the results were USP1 inh -11%, TRPML1 agonist 1 and TRPML1 inh -7.
O=C1C=C(O)c2c(O)cc(O)c(O)c2C1=O was read as USP1 inh -23%.

Source: PubChem
